About 560 (0.17%) of roughly 330,000 compounds were called active.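 How the source made its calls: active means activation at or above 40% of the spot to cytoplasm intensity ratio, with at least 20 cells analyzed; inconclusive means wells under 20 cells, flagged as cytotoxic or low count; inactive means the rest.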 The full list was thinned out, with actives kept by preference.
Legend:
[1] = agonists of human NTR1, primary screen, imaging, U2OS cells, beta-arrestin-GFP, high content (AID 493036); conditions: NTR1-U2OS beta-arrestin-GFP spot imaging, agonist mode; measured here: cell count, cytotoxicity flag; at 20 µM;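 on activation: 0% = DMSO without peptide and 100% = 100 nM NTR1 peptide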
[2] = target: Neurotensin receptor type 1 (Homo sapiens) (UniProt P30989); test: as above; conditions: NTR1-U2OS beta-arrestin-GFP spot imaging, agonist mode; at 20 µM; stronger effect = higher value
Neurotensin receptor type 1 (Homo sapiens), sequence (P30989 whole entry, looked up): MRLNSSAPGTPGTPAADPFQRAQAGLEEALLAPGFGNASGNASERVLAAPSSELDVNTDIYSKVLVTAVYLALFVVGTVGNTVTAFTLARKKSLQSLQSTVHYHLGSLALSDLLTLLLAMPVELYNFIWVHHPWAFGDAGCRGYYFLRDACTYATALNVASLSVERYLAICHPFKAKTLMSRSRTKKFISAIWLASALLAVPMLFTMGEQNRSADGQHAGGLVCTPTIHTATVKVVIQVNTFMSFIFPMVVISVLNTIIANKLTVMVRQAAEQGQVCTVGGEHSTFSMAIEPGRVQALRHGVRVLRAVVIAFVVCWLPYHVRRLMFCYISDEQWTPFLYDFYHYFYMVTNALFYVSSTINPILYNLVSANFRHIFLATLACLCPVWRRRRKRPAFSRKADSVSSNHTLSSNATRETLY

Row | Structure (SMILES) | cell count [1] [cells] | activation [2]
1 | CCN(CCNC(=O)C1=C(C)C(=O)OC12CCC(C)CC2)c1ccccc1 (configuration not stated) | 64 | 3.9% (inactive)
2 | CCOc1ccc(NC(=O)N2CC=C(n3c(=O)[nH]c4ccccc43)CC2)cc1 | 42 | 0.4% (inactive)
3 | Oc1ccccc1C1=NN(c2ccccc2)C(c2ccccc2)C1 (configuration not stated) | 102 | 48.9% (active)
4 | CN(C)S(=O)(=O)N1CCN(c2ccc([N+](=O)[O-])cc2)CC1 | 47 | 0% (inactive)
5 | CCOc1ccc(C(C)C)cc1S(=O)(=O)n1nc(C)cc1C | 43 | 0.1% (inactive)
6 | COC(c1ccccc1)c1nnc(CCC(=O)N2CCN(CCOc3ccccc3)CC2)o1 (configuration not stated) | 37 | 0.7% (inactive)
7 | Cc1nn(CC(=O)Nc2ccc(C#N)cc2)c(C)c1[N+](=O)[O-] | 65 | 0.3% (inactive)
8 | CCCCCCCC(=O)NC(Nc1ccccc1OC)C(Cl)(Cl)Cl (configuration not stated) | 50 | 2.7% (inactive)
9 | COc1ccc(C2CC(=O)C=C(NCC3CCCO3)C2)cc1 (configuration not stated) | 92 | -3.9% (inactive)
10 | CCCCCCCCCCCCN1C(=O)CSC1c1cccnc1 (configuration not stated) | 45 | 11.6% (inactive)
11 | Cc1ccc(N(C(=O)c2sc(C)nc2C)C(C(=O)NC(C)(C)C)c2ccncc2)cc1 (configuration not stated) | 32 | -0.4% (inactive)
12 | CCCCCCCCCCOC(=O)Cn1c(COc2ccc(C)cc2)[n+](C)c2ccccc21 | 48 | 28.5% (inactive)
13 | CCn1c(Cc2cccs2)nnc1SCC(=O)c1ccc(C)cc1 | 56 | 0.5% (inactive)
14 | CCOCCCNC(=S)Nc1ccc2nc(N3CCN(CC)CC3)cc(C)c2c1 | 73 | -2% (inactive)
15 | CC1=C(C(=O)OCc2ccccc2)C(c2ccco2)n2ncnc2N1 (configuration not stated) | 52 | -3.8% (inactive)
16 | CCOC(=O)CSC1=C(C#N)C(c2ccco2)C(C(=O)OCc2ccccc2)=C(C)N1 (configuration not stated) | 51 | 41.1% (active)
17 | CCOc1ccc2sc(NS(=O)(=O)c3ccc(N)cc3)nc2c1 | 62 | 2.8% (inactive)
18 | CCN(C(=O)CSc1ncnc2c1cnn2-c1ccccc1)C1CCS(=O)(=O)C1 (configuration not stated) | 39 | -0.3% (inactive)
19 | COc1ccc(C2=NN(c3ccccc3)C(c3cccs3)C2)cc1 (configuration not stated) | 44 | 1.2% (inactive)
20 | O=C(COC(=O)C1CC2C=CC1C2)Nc1ccccc1 (configuration not stated) | 55 | -0.8% (inactive)
21 | O=C(CS(=O)(=O)c1ccc(C(F)(F)F)cn1)NNC(=O)c1ccccc1 | 55 | -1% (inactive)

Row | Structure (SMILES) | cell count [1] [cells] | activation [2]
22 | CCOC(=O)CN1CC23C=CC(O2)C(C(=O)Nc2ccc(F)cc2)C3C1=O (configuration not stated) | 46 | -1.6% (inactive)
23 | O=C1CN(C(=O)c2ccccc2F)C(c2ccc(F)cc2)c2cc(F)ccc2N1 (configuration not stated) | 89 | 0% (inactive)
24 | COc1cccc(OCc2nnc3n2N=C(c2ccccc2)C(CC(=O)O)S3)c1 (configuration not stated) | 51 | 0.6% (inactive)
25 | Cc1ccc(S(=O)(=O)NNC(=O)/C=C/c2cccc(F)c2)cc1 | 75 | 0% (inactive)
26 | CCCCCCCCCCOC(=O)Cn1c(COc2cccc(OC)c2)[n+](C)c2ccccc21 | 71 | 69.3% (active)
27 | Cc1ccc2c(c1)C(O)(CC(=O)c1cccc(-n3cccc3)c1)C(=O)N2 (configuration not stated) | 57 | 1.6% (inactive)
28 | CC1=C(C(=O)Nc2ccccc2)C(c2cccs2)C(C#N)=C(SCC#N)N1 (configuration not stated) | 63 | 0.8% (inactive)
29 | Cc1cc(S(=O)(=O)NCc2ccccn2)c(Cl)cc1Cl | 75 | 0.3% (inactive)
30 | COc1ccccc1C(=O)Nn1cnnc1 | 66 | -0.3% (inactive)
31 | CC(OC(=O)CN1C(=O)COc2ccccc21)C(=O)NCc1ccc(F)cc1 (configuration not stated) | 51 | 0.8% (inactive)
32 | CC1CCN(S(=O)(=O)c2ccc3c(ccn3CC(=O)O)c2)CC1 | 71 | 0.7% (inactive)
33 | CC(Sc1nn(-c2ccc(Cl)cc2)c(=S)s1)C(=O)NCC1CCCO1 (configuration not stated) | 67 | -1% (inactive)
34 | COc1ccc(C)cc1-n1nnnc1SCC(=O)c1cc(C)n(Cc2ccco2)c1C | 88 | 2.5% (inactive)
35 | O=C(/C=C/c1ccc(Cl)cc1Cl)c1cccnc1 | 71 | 29.2% (inactive)
36 | O=C(CCNS(=O)(=O)c1cccs1)N1CCN(c2ccc(F)cc2)CC1 | 42 | -0.5% (inactive)
37 | COc1ccccc1NC(=O)C1CCN(C(=O)c2ccc(C(C)(C)C)cc2)CC1 | 46 | -0.5% (inactive)
38 | CCCC(C(=O)NC1CCCC1)N(C(=O)Cn1nnc(-c2ccc(C)o2)n1)c1cccc(O)c1 (configuration not stated) | 48 | 0.6% (inactive)
39 | O=C(Oc1ccccc1C(=S)N1CCCCC1)c1cc([N+](=O)[O-])cc([N+](=O)[O-])c1 | 41 | 0.8% (inactive)
40 | COc1ccc(OC)c(NC(=O)c2cnn(-c3ccccc3Cl)c2NC(=O)c2ccco2)c1 | 62 | 4.9% (inactive)
41 | CCOC(=O)c1cnc2c(c(C)nn2CC)c1Cl | 47 | 2.2% (inactive)
42 | COc1ccc(C(C[N+](=O)[O-])n2nc(C)cc2C)cc1 (configuration not stated) | 64 | 47.9% (active)

Row | Structure (SMILES) | cell count [1] [cells] | activation [2]
43 | Cc1ccc2nc3c(cc(C(=O)NCCc4ccccc4)c(=N)n3CC3CCCO3)c(=O)n2c1 (configuration not stated) | 47 | 0.1% (inactive)
44 | O=C(CN1CCCSc2ccccc21)N1CCN(S(=O)(=O)c2ccccc2)CC1 | 62 | 0% (inactive)
45 | COc1ccc(OC)c(S(=O)(=O)n2c([N+](=O)[O-])cnc2C)c1 | 68 | 0.5% (inactive)
46 | CC(C)CC1(C(=O)NCc2ccccn2)C=CCN1C(=O)c1ccccc1 (configuration not stated) | 56 | -0.1% (inactive)
47 | O=C(/C=C/c1ccc(Cl)c([N+](=O)[O-])c1)c1cccnc1 | 51 | 50% (active)
48 | O=C1N(Cc2ccc3c(c2)OCO3)c2ccccc2C1(O)c1c[nH]c2ccccc12 (configuration not stated) | 56 | 5.6% (inactive)
49 | O=C(Cn1ncc(N2CCCC2)c(Br)c1=O)c1ccc(Cl)cc1 | 53 | 2.8% (inactive)
50 | O=C(Nc1cc(Cl)ccc1N1CCOCC1)c1ccc(N2CCCC2=O)cc1 | 53 | -1.6% (inactive)
51 | CC(C)(CNC(=O)Cc1ccc(Cl)cc1Cl)N1CCOCC1 | 59 | -2.3% (inactive)
52 | Cc1ccc(C(C)NC(=O)Cn2nc(C)c([N+](=O)[O-])c2C)cc1 (configuration not stated) | 54 | 3.1% (inactive)
53 | CCOc1ccc(N(CC(=O)Nc2ccccc2F)S(=O)(=O)c2c(C)[nH]c(=O)[nH]c2=O)cc1 | 61 | -0.8% (inactive)
54 | CCC(C)Sc1nc2c(c(=O)[nH]c(=O)n2C)n1CC(O)COc1cccc2ccccc12 (configuration not stated) | 51 | 4.1% (inactive)
55 | CC(C)Cn1c(CCC(=O)O)ccc1-c1cccs1 | 50 | -0.5% (inactive)
56 | O=S(=O)(c1ccccc1)N1CN(Cc2ccc(F)cc2)c2nc3ccccc3nc21 | 40 | 0.8% (inactive)
57 | O=C(Nc1ccc(F)c([N+](=O)[O-])c1)C1CCCO1 (configuration not stated) | 58 | -0.8% (inactive)
58 | COc1ccc(N2CCN(S(=O)(=O)c3ccc4c(c3)N(C(C)=O)CCO4)CC2)cc1 | 59 | 1.4% (inactive)
59 | O=C(CCc1ccccc1Cl)Nc1ccc(S(=O)(=O)Nc2nccs2)cc1 | 42 | 1.9% (inactive)
60 | CC(C)(C)c1nnc(N/N=C/c2ccc(O)cc2)n(N)c1=O | 60 | 1.1% (inactive)
61 | COc1ccc(C(C(=O)NC2CCCCC2)N(C(=O)CCl)c2ccccc2Cl)cc1 (configuration not stated) | 35 | 7.8% (inactive)
62 | Cc1cc(/C=C2/SC(=O)N(CC(=O)OC(C)C)C2=O)c(C)n1C | 60 | 0.9% (inactive)
63 | O=C(OCC(=O)N1CCCC1=O)c1cc(S(=O)(=O)N2CCOCC2)ccc1Cl | 45 | -0.7% (inactive)

Row | Structure (SMILES) | cell count [1] [cells] | activation [2]
64 | O=C1C2N=NN(CC(=O)N3N=C(c4cccc5ccccc45)CC3c3ccccc3)C2C(=O)N1c1ccccc1 (configuration not stated) | 87 | 2.9% (inactive)
65 | CCN(CC)S(=O)(=O)c1ccc(Cl)c(C(=O)NC(C)C(c2cccs2)N2CCCC2)c1 (configuration not stated) | 57 | 0.4% (inactive)
66 | O=[N+]([O-])/C=C/c1ccc2c(ccn2Cc2ccccc2)c1 | 87 | 87.3% (active)
67 | Cc1ccc(NC(=O)[C@H](Cc2ccccc2)NC(=O)C2CCNCC2)cc1 | 66 | -0.1% (inactive)
68 | CCOc1ccc(CN2CCN(Cc3c[nH]c4ccccc34)CC2)cc1 | 62 | 0.2% (inactive)
69 | O=C(OCC(O)C(O)COC(=O)c1ccccc1)c1ccccc1 (configuration not stated) | 68 | 0% (inactive)
70 | COCc1cc(=O)[nH]c(-c2ccc(C(F)(F)F)cc2)n1 | 62 | -0.3% (inactive)
71 | CCCC(=O)Nc1ncnc2c1ncn2[C@@H]1O[C@@H]2OP(=O)(O)OC[C@H]2[C@H]1OC(=O)CCC | 60 | 1.1% (inactive)
72 | Cc1ccccc1C(=O)Nc1cccc(-c2nnc(SCC(=O)O)n2C)c1 | 57 | 1.7% (inactive)
73 | C#CCCOC(=O)N1C2=NC(C(=O)OC)=C(C(=O)OC)[C@@H]3N(C)c4ccc(OC)cc4[C@]23C[C@H]1C(=O)OC | 67 | 1.9% (inactive)
74 | COc1ccc([C@H]2CC(=O)C=C(c3ccc(C)cc3)C2)cc1 | 62 | 3.1% (inactive)
75 | CC(C)c1ccccc1OCC(O)CN(CC(O)COc1cccc2ccccc12)C(C)C (configuration not stated) | 48 | 46.1% (active)
76 | CCCCC[C@@H]1C=C(C(=O)O)[C@H](c2ccc(C#N)cc2)N1S(=O)(=O)c1ccc(C)cc1 | 52 | 7.1% (inactive)
77 | Fc1ccccc1CNC(=S)Nc1ccc(Cl)cc1 | 48 | 2.3% (inactive)
78 | Nc1c(C(=O)Nc2ccc3c(c2)OCCO3)nnn1Cc1ccccc1 | 53 | 0.3% (inactive)
79 | CCC/C(C)=N\Nc1nc2c(c(=O)n(C)c(=O)n2C)n1C | 58 | 0.3% (inactive)
80 | O=C(Nc1ccncc1)c1ccc(Cl)c([N+](=O)[O-])c1 | 85 | -0.2% (inactive)
81 | Cc1cc(C)c(NC(=O)C[N+](C)(C)CC(O)COc2cccc3ccccc23)c(C)c1 (configuration not stated) | 43 | -1.1% (inactive)

Source: PubChem BioAssay AID493036 (Sanford-Burnham Center for Chemical Genomics, 2011)
